Most compounds without a hit are left out; they make up all but 7.4% or so of the library.
HEK293 tox = kills HEK 293 cells; AID 1345083; HEK 293 viability, ATP luminescence (CellTiter-Glo), 48-72 h; 6.6% of 94,000 active; Potency, µM (series often up to 115 µM), inactives show top-dose activity change, negative = cytotoxicity, hits mostly inhibitors; further: nearly all actives have a fitted effect of over 60% in size
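Pintool-delivered compounds were incubated with HEK 293 cells (250 cells/well) at 37 degree Celsius for 48 or 72 hr. ATP-dependent luminescence (CellTiter-Glo) then reported remaining viable cells.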
HEK293 viab = reduces viability of HEK-293 SNCA reporter cells; 0.12% of 150,000 active; AID 1671193; HEK-293-SNCA-luc viability, GF-AFC fluorescence, 24 h; Potency, µM (top dose mostly 57.1 µM), for inactives: at the highest dose activity change, negative = cytotoxicity, hits mostly cytotoxic;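 further: 0% = DMSO-treated cells and -100% = medium-only wells without cells; nearly all actives have a fitted effect of over 30% in size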
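Cytotoxicity counterscreen: after 24 h compound treatment of genome-edited SNCA-luciferase HEK-293 cells, live-cell protease substrate GF-AFC read by fluorescence after 30 min; activity scaled between DMSO (0%) and medium-only (-100%), curves Hill-fitted.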
3T3 cytotox = NIH 3T3 cell cytotoxicity | NIH 3T3 viability, CellTiter-Glo ATP luminescence, 48-72 h | Potency, µM (highest dose often 96.7 µM), for the others: at the top dose activity change, negative = cytotoxicity, actives largely listed as inhibitors | 4.3% of 94,000 active | AID 1345082; further: nearly all actives have a fitted effect of over 55% in size
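Cytotoxicity is measured as loss of cellular ATP: NIH 3T3 cells (400/well) are exposed to compound for 48 or 72 hr at 37 °C, then CellTiter-Glo luminescence is imaged after 10 min at room temperature.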
NPR1 antag = blocks ANP-stimulated signaling of human Npr1 receptor; P16066; HEK293 hNpr1 GloSensor cGMP, ANP-stimulated luminescence; Potency, µM (titrated, usually from 46.3 µM), inactives show at the top dose activity change, negative = inhibition, hits mostly inhibitors; 1.6% of 76,000 active; calls by dose curve; further: nearly all actives have a fitted effect of over 60% in size
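Compound pre-incubated 30 min at room temperature on GloSensor-loaded HEK293 cells stably carrying hNpr1 and the pGS-40F cGMP biosensor. Stimulation uses hNppA at 0.1 nM final; luminescence is taken at baseline and 20 min post-agonist.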
Luciferase inh = inhibitors of firefly (Photinus pyralis) luciferase | P08659 | purified P. pyralis luciferase, luminescence, biochemical | Potency, µM (doses to about 115 µM), usual class: inhibitors | 2.5% of 76,000 active | AID 1347043; further: nearly all actives have a fitted effect of over 65% in size
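Luminescence read by CCD imaging after purified firefly luciferase (10nM final) was added to substrate buffer holding 10uM D-luciferin and 10uM ATP, pH 7.5, pre-dosed with compound.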
SNCA expr inh = inhibitors of alpha-synuclein (SNCA) gene expression; HEK-293 SNCA-luciferase knock-in, luminescence, 24 h; Potency, µM (top dose mostly 57.2 µM), without a hit: at the highest dose activity change, negative = inhibition, usual class: inhibitors; 0.17% of 140,000 active; AID 1671194;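 further: plate controls were DMSO cells for no effect and cell-free wells for full effect; nearly all actives have a fitted effect of over 45% in size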
* = called active by the depositor; ! = repeats disagree; [ ] = another dose, or the depositor's remark. Unless noted, the call rests on the fitted dose curve; in most records, active means well fitted curve in the direction sought with a large enough effect; inconclusive means small, poorly fitted or top-dose-only effect, or another doubt; inactive means no such curve, though single readings can be large; an effect the other way counts as inactive or inconclusive. Unless noted, on the % scale 0 is the no-effect control and ±100 the full control effect; potency means the concentration at half of the fitted maximal effect.

`COc1ccc(C)cc1NC(=O)CN1C(=O)NC2(CCC(C(C)(C)C)CC2)C1=O` (stereo not given) gave HEK293 tox inconclusive, HEK293 viab -10%, 3T3 cytotox inconclusive, NPR1 antag -24%, Luciferase inh inactive and SNCA expr inh -26%.
`COc1ccccc1Nc1ccnc(N2CCC(C(=O)NCc3cccc(C(F)(F)F)c3)CC2)n1` gave HEK293 tox inconclusive, HEK293 viab inconclusive, 3T3 cytotox 32µM* and SNCA expr inh inconclusive.
`COc1cccc(C(=O)N2CCC3(CC2)CCN(Cc2cccs2)c2ccccc2O3)c1` gave HEK293 tox inconclusive, HEK293 viab -13%, 3T3 cytotox inconclusive, NPR1 antag -5%, Luciferase inh inactive and SNCA expr inh -12%.
Cc1cc(CN(C)C(=O)c2cc(COc3cncc(Cl)c3)on2)on1 was read as HEK293 tox -29%, HEK293 viab -1%, 3T3 cytotox -25%, NPR1 antag -2%, Luciferase inh inactive and SNCA expr inh -23%.
`O=C(NCc1ccccc1)c1ccc2nnc(-c3cccnc3)n2c1` gave HEK293 tox 2%, HEK293 viab -29%, 3T3 cytotox -27% and SNCA expr inh 25µM*.
For O=C(c1ccncc1)N1CCc2nc3cc(-c4ccccc4Cl)[nH]n3c(=O)c2C1 the results were HEK293 tox -23%, HEK293 viab -7%, 3T3 cytotox inconclusive, NPR1 antag 1%, Luciferase inh inconclusive and SNCA expr inh 7.9µM*.
COc1ccc(-c2ccc3ncn(C4CC4)c(=O)c3n2)cc1OC was read as HEK293 tox inconclusive, HEK293 viab -3%[87.6 µM], 3T3 cytotox 40µM*, NPR1 antag 3%[70.6 µM], Luciferase inh 63µM* and SNCA expr inh 6%[87.6 µM].
For O=C(Nc1cccc(F)c1)N1CC(Oc2ccc(-c3noc(C4CCOCC4)n3)cc2)C1 the results were HEK293 tox inconclusive, HEK293 viab 4%, 3T3 cytotox inconclusive, NPR1 antag inconclusive, Luciferase inh inconclusive and SNCA expr inh 115%.
For COc1ccc(-c2cnc3n[nH]c(-c4ccc5c(c4)OCO5)c3n2)cc1 the results were HEK293 tox inconclusive, HEK293 viab 11%[87.6 µM], 3T3 cytotox inconclusive, NPR1 antag 8%[70.6 µM], Luciferase inh inactive and SNCA expr inh -27%[87.6 µM].
`O=C(c1ccc(Cl)nc1)N1CCC(C(=O)N2CCCC(c3nc4ccncc4[nH]3)C2)CC1` (stereo not given) gave HEK293 tox inactive, HEK293 viab -9%, 3T3 cytotox -9% and SNCA expr inh -7%.
`COc1ccc(-n2nc(C3CCN(Cc4ccc(F)cc4)CC3)[nH]c2=O)cc1` gave HEK293 tox 18µM*!, HEK293 viab -14%, 3T3 cytotox inconclusive, NPR1 antag -22%, Luciferase inh inactive and SNCA expr inh inconclusive.
`CC(=O)N1CCN(c2cc(-c3noc([C@@H]4CCCN4Cc4ccc(C(F)(F)F)cc4)n3)ccn2)CC1` gave HEK293 tox 28µM*, HEK293 viab -20%, 3T3 cytotox -35%, NPR1 antag -15%, Luciferase inh inactive and SNCA expr inh inconclusive.
`CCNC(=O)c1cccnc1OC1CCN(C(=O)CC2CCCCC2)C1` (stereo not given) gave HEK293 tox -8%, HEK293 viab -6%, 3T3 cytotox -6%, NPR1 antag -1%, Luciferase inh inactive and SNCA expr inh 57%.
`CCC1=C(C(=O)OC)C(c2cccc(C)c2)N2C(CC(=O)N3CCCCC3C)=CSC2=N1` (stereo not given) gave HEK293 tox 45µM*, HEK293 viab -12%, 3T3 cytotox -20%, NPR1 antag -19%, Luciferase inh inactive and SNCA expr inh 1%.
Screening COc1ccc(-c2noc(-c3cccn3CC(=O)N3CCC(C)CC3)n2)cc1F returned HEK293 tox -20%, HEK293 viab -27%, 3T3 cytotox inconclusive, NPR1 antag -18%, Luciferase inh 11µM* and SNCA expr inh 162%.
For Cc1noc2c(N3CCOCC3)cc(-c3ccsc3)nc12 the results were HEK293 tox inconclusive, HEK293 viab -19%[87.6 µM], 3T3 cytotox 28µM*, NPR1 antag 4%[70.6 µM], Luciferase inh inactive and SNCA expr inh 17%[87.6 µM].
Screening O=C(Nc1ccc(Cl)c(Cl)c1)c1cc2n(n1)CC(c1ccc(Cl)cc1)OC2 (stereo not given) returned HEK293 tox inconclusive, HEK293 viab -6%, 3T3 cytotox inconclusive, NPR1 antag inconclusive, Luciferase inh inactive and SNCA expr inh 0%.
For COc1cncc([C@@H](NC(=O)c2scc3c2OCCO3)C2CC(O)C2)c1 (stereo not given in full) the results were HEK293 tox -2%, HEK293 viab -14%, 3T3 cytotox -7%, NPR1 antag -9%, Luciferase inh inactive and SNCA expr inh 12%.
Screening CNC(=O)NC[C@H]1CCN(Cc2ccc(F)cc2F)C[C@H]1N(C)C returned HEK293 tox inactive, HEK293 viab 1%[12.5 µM], 3T3 cytotox 3%, NPR1 antag 3%, Luciferase inh inactive and SNCA expr inh 40%.
O=c1[nH]c(N2CCOCC2)nc2c1CCN(Cc1cccc(Cl)c1F)CC2 was read as HEK293 tox inconclusive, HEK293 viab -11%, 3T3 cytotox inconclusive, NPR1 antag -5%, Luciferase inh inactive and SNCA expr inh -29%.
Screening O=C(NC1CCCCC1)c1cnc2c(c1)N([S+](=O)([O-])c1cccnc1)CCC2 returned HEK293 tox -10%[172 µM], HEK293 viab -3%[87.6 µM], 3T3 cytotox 89µM*, NPR1 antag 4%[70.6 µM], Luciferase inh inactive and SNCA expr inh -7%[87.6 µM].
For O=C1COc2ccc(Nc3ccccc3)nc2CN1CCOc1ccccc1 the results were HEK293 tox inconclusive, HEK293 viab -13%[87.6 µM], 3T3 cytotox inconclusive, NPR1 antag inconclusive, Luciferase inh inconclusive and SNCA expr inh -15%[87.6 µM].
`Cc1cc(C(=O)N2Cc3cnn(C)c3Nc3ccccc32)ccc1CNC(=O)N1CCC[C@H]1C(=S)N1CCCN(C)CC1` gave HEK293 viab 4%.

From PubChem
